Test results taken from ChEMBL document CHEMBL4513146, “CO-ADD screening of Karazin Kharkiv National University (Ukraine) compounds”.
Measured potencies and affinities stand elsewhere.

What was measured:
Klebsiella pneumoniae = details: Concentration 32 ug.mL-1;; ASSAY_TEST Inhibition of Bacterial Growth; detection method Absorption (OD600); MEDIA CAMHB; plate type 384well; NBS; CORNING #3640; time 18 hr
Candida albicans = details: Concentration 32 ug.mL-1; ASSAY_TEST Inhibition of Fungal Growth; detection method Absorption (OD530)
Cryptococcus neoformans = details: Concentration 32 ug.mL-1; ASSAY_TEST Inhibition of Fungal Growth; detection method Resazurin; Absorption (OD600-OD570); plate type 384well; NBS; CORNING #3640

SMILES	Inhibition (Klebsiella pneumoniae) [%]	Inhibition (Candida albicans) [%]	Inhibition (Cryptococcus neoformans) [%]
O=C(Cn1nc2ccc(SCc3ccc(Cl)cc3)nn2c1=O)Nc1ccc2c(c1)OCO2	15.3	22.84	-22.42
Cc1cccc(CN(c2ccc(C(C)C)cc2)S(=O)(=O)c2cccn3c(C)nnc23)c1	9.59	3.05	-9.59
COc1ccc(CNC(=O)Cn2nc3c(Oc4ccccc4C)nccn3c2=O)cc1	7.26	-2.47	-8.82
COc1ccc(CCn2c(=O)c3sccc3n3c(=O)n(Cc4c(F)cccc4Cl)nc23)cc1OC	4.92	-1.61	-23.43
COc1cccc(-n2ccn3c(SCC(=O)Nc4ccccc4Cl)nnc3c2=O)c1	9.92	1.92	-13.6
NC(=O)CSc1nnc2c(=O)n(-c3ccc(F)cc3)ccn12	0.07	2.37	-6.51
CCc1nnc2c(SCC(=O)Nc3cccc(OC)c3)nc3ccccc3n12	3.16	3.37	-8.02
CCOC(=O)c1ccc(NC(=O)Cn2nc3c4sc(N5CCCC5)nc4ncn3c2=O)cc1	-7.55	32.94	-7.69
COc1ccc(NC(=O)Cn2nc3c(Sc4cccc(F)c4)nccn3c2=O)cc1Cl	3.02	0.26	-9.78
COc1ccc(NC(=O)CSc2nnc3c(=O)n(-c4ccccc4)ccn23)cc1OC	12.94	3.46	-16.1
CCc1nnc2c(S(=O)(=O)N(Cc3ccccc3F)c3ccc(F)cc3)cccn12	2.68	1.99	-5.43
Cc1nnc2ccc(S(=O)(=O)N(Cc3cccc(F)c3)c3cccc(F)c3)cn12	2.6	1.95	-8.19
CCCCn1c(=O)c2sccc2n2c(=O)n(CC(=O)c3cccc(OC)c3)nc12	13.89	1.56	-15.97
Cc1ccc(NC(=O)Cn2nc3c(N4CCCC(C)C4)nccn3c2=O)cc1C (stereo not drawn)	-5.74	1.72	-9.99
Cc1ccc(-c2ccc3nn(Cc4cccc(Br)c4)c(=O)n3n2)cc1C	14.87	0.19	-18.95
COc1ccc(-c2cc3c4nn(CC(=O)N5CCCc6ccccc65)c(=O)n4ccn3n2)cc1	10.34	3.82	-13.79
O=C(Cn1nc2c(SC3CCCCC3)nccn2c1=O)Nc1ccc(F)cc1	10.22	0.1	-30.85
Cc1ccc(NC(=O)CSc2nnc3c4cc(-c5ccccc5)nn4ccn23)c(C)c1	-1.1	4.18	-18.24
CC(C)c1nnc2c(=O)n(CC(=O)Nc3ccc(F)cc3F)c3ccccc3n12	15.02	0.81	-23.4
CCc1nnc2c(S(=O)(=O)N(Cc3cccc(OC)c3)c3cccc(C)c3)cccn12	0.84	7.06	-5.34
COc1ccc(NC(=O)Cn2nc3c4cc(-c5ccc(F)cc5)nn4ccn3c2=O)c(OC)c1	14.79	2.08	-15.48

SMILES	Inhibition (Klebsiella pneumoniae) [%]	Inhibition (Candida albicans) [%]	Inhibition (Cryptococcus neoformans) [%]
CCCCN(C)c1ccc2nnc(CCc3nc(-c4cc(OC)cc(OC)c4)no3)n2n1	6.4	9.61	-5.17
O=C(Cn1nc2c(=O)n(-c3ccc(Br)cc3)ccn2c1=O)Nc1ccc(F)cc1F	7.12	0.41	-12.15
O=C(Cn1nc2c3sc(N4CCCC4)nc3ncn2c1=O)Nc1ccc(C(F)(F)F)cc1	13.17	1.98	-9.31
O=C(CSc1nnc2ccc(C(=O)Nc3cccc(F)c3)cn12)Nc1ccc(F)c(F)c1	2.94	5.97	-3.04
O=C(CSc1nnc2c(=O)n(-c3ccccc3)ccn12)Nc1ccc(Br)cc1	9.81	2.41	-15.78
COc1ccccc1-n1ccn2c(SCC(=O)Nc3ccc(C)c(F)c3)nnc2c1=O	8.02	2.55	-5.32
Cc1ccc(NC(=O)Cn2nc3ccc(-c4ccccc4)nn3c2=O)cc1	0.91	16.23	-12.72
CSc1cccc(NC(=O)Cn2nc3ccc(-c4ccc(C)c(C)c4)nn3c2=O)c1	-6.08	28.21	-10.99
Cc1ccc(NC(=O)Cn2nc3ccc(SCc4ccc(Cl)cc4)nn3c2=O)cc1	-9.13	7.44	-7.75
COc1cccc(-c2nc(CSc3nc4ccccc4n4c(C)nnc34)c(C)o2)c1OC	8.41	0.37	-19.84
Cc1cccc(NC(=O)Cn2c(=O)c3nnc(C(C)C)n3c3ccccc32)c1	2.46	0.3	-17.48
COc1cc(OC)c(NC(=O)Cn2nc3c(Sc4ccc(C)cc4C)nccn3c2=O)cc1Cl	6.06	4	-14.9
COc1ccccc1N1CCN(C(=O)Cn2nc3c(Oc4ccc(C)cc4)nccn3c2=O)CC1	13.94	1.98	-10.45
COc1cccc(-n2ccn3c(SC(C)C(=O)c4ccc(C)c(C)c4)nnc3c2=O)c1 (stereo not drawn)	3.32	2.99	-3.88
CCOC(=O)c1ccccc1NC(=O)Cn1nc2c(Sc3ccccc3)nccn2c1=O	9.77	-1.59	-6.53
COc1ccc(-n2ccn3c(=O)n(Cc4ccccc4Cl)nc3c2=O)cc1Cl	3.5	1.04	0.74
Cc1ccc(-n2ccn3c(SCC(=O)c4c[nH]c5ccccc45)nnc3c2=O)cc1C	9.4	3.27	-5.1
CC(C)Cn1c(=O)c2sccc2n2c(=O)n(CC(=O)N(C)c3ccccc3)nc12	9.42	-0.55	-10.06
Cc1ccc(-n2ccn3c(SCC#N)nnc3c2=O)cc1C	10.69	1.05	-5.76
O=C(Cn1nc2c3cc(-c4ccc(F)cc4)nn3ccn2c1=O)Nc1ccccc1	5.09	9.56	-11.97
Cc1nc(-c2ccccn2)cc2nn(CC(=O)Nc3ccccc3C(F)(F)F)c(=O)n12	3.31	0.65	-8.99

SMILES	Inhibition (Klebsiella pneumoniae) [%]	Inhibition (Candida albicans) [%]	Inhibition (Cryptococcus neoformans) [%]
COc1ccc(C)cc1NC(=O)Cn1nc2cc(C)nc(Nc3ccc(F)cc3)n2c1=O	2.21	2.84	-7.79
Cc1ccc(-c2cc3c4nn(CC(=O)Nc5cccc(C)c5C)c(=O)n4ccn3n2)cc1C	14.55	0.02	-23.37
COC(=O)c1ccccc1NC(=O)Cn1nc2c(Oc3ccc(C)cc3)nccn2c1=O	2.12	-2.14	-10.13
Cc1ccc(NC(=O)Cn2nc3c(N4CCCC4)nccn3c2=O)cc1Cl	13.96	0.98	-21.34
COc1ccc(-c2cc3c4nnc(SCC(=O)Nc5ccccc5C(F)(F)F)n4ccn3n2)cc1	8.66	3.79	-13.07
Cc1cc2nn(CC(=O)Nc3ccc(C)c(F)c3)c(=O)n2c(Nc2ccc(C)c(F)c2)n1	13.96	19.28	-10.18
O=C(Cn1nc2nc(Nc3ccc(F)cc3)ccn2c1=O)N1CCCc2ccccc21	14.82	2.56	-7.45
Cc1ccc(-c2ccc3nn(Cc4ccc(Cl)cc4)c(=O)n3n2)cc1C	5.62	5.2	-10.05
COc1cc(OC)c(NC(=O)Cn2nc3c(SC4CCCCC4)nccn3c2=O)cc1Cl	9.62	7.28	-20.84
Cc1ccccc1CN(c1ccc(C(C)C)cc1)S(=O)(=O)c1cccn2c(C)nnc12	8.89	4.49	-10.58
O=C(Cn1nc2c3sc(N4CCCC4)nc3ncn2c1=O)Nc1ccccc1Br	2.42	1.39	-9.14
Cc1cc(C)cc(Nc2nc(C)cc3nn(CC(=O)Nc4cccc(Cl)c4)c(=O)n23)c1	7.28	4.92	-8.23
Cc1cc(C)cc(NC(=O)Cn2nc3ccc(SC(C)(C)C)nn3c2=O)c1	7.43	7	-18.29
COc1cccc(-n2ccn3c(SCc4cccc(Cl)c4)nnc3c2=O)c1	8.66	0.25	-7.39
COc1ccc(NC(=O)Cn2nc3c(N4CCCC(C)C4)nccn3c2=O)cc1OC (stereo not drawn)	-1.27	-0.12	-7.35
Cc1ccc(N(CC(=O)OC(C)(C)C)S(=O)(=O)c2cccn3cnnc23)cc1	9.31	3.93	-6.45
Cc1ccc(NC(=O)Cn2c(=O)c3nnc(C(C)C)n3c3ccccc32)c(C)c1	5.02	1.04	-15.61
COc1ccc(CNC(=O)Cn2nc3c(Oc4cccc(C)c4C)nccn3c2=O)cc1	3.56	-0.71	-3.17
COc1ccc(-c2cc3c4nnc(SCC(=O)Nc5ccc(OC)c(Cl)c5)n4ccn3n2)cc1	6.25	2.5	-21.63
